Source: PubChem BioAssay AID623911 (Vanderbilt High Throughput Screening Facility, 2012)
Hit rate of the full screen: of about 2,100 compounds, about 770 (37%) were called active.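 How the source made its calls: active means by-eye trace score of 1 for enhancers or -1 for inhibitors, so actives lie on both sides (some results past the limit were not filed as active); inactive means score 0, or 3 fluorescent, or 4 baseline rise.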 Some of the results follow.

Target: G protein-activated inward rectifier potassium channel 2 (Homo sapiens) + G protein-activated inward rectifier potassium channel 1 (Homo sapiens) (UniProt P48051+P48549)
Assay: GIRK1/2 thallium flux modulators, retest, confirmation, cell-based, HEK293 rmGlu8/hGIRK1/2, FluoZin-2 (AID 623911)
Conditions: HEK293 rmGlu8/hGIRK1/2, thallium flux FluoZin-2; actives lie on both sides; glutamate co-added at its EC20 level

Sequence of G protein-activated inward rectifier potassium channel 2 (Homo sapiens) + G protein-activated inward rectifier potassium channel 1 (Homo sapiens) (P48051 whole entry, looked up): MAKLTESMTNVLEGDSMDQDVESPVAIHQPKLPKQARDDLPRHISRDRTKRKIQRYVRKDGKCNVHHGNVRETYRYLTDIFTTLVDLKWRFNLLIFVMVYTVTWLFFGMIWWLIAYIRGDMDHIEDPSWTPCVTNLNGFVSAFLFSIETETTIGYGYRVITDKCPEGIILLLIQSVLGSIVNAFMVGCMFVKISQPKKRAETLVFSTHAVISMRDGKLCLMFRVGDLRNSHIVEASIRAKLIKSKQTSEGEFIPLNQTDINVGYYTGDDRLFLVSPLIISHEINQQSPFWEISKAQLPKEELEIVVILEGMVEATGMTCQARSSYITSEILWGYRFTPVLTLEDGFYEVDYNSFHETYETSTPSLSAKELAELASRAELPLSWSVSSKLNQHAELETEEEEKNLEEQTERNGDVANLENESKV
Sequence of G protein-activated inward rectifier potassium channel 2 (Homo sapiens) + G protein-activated inward rectifier potassium channel 1 (Homo sapiens) (P48549 whole entry, looked up): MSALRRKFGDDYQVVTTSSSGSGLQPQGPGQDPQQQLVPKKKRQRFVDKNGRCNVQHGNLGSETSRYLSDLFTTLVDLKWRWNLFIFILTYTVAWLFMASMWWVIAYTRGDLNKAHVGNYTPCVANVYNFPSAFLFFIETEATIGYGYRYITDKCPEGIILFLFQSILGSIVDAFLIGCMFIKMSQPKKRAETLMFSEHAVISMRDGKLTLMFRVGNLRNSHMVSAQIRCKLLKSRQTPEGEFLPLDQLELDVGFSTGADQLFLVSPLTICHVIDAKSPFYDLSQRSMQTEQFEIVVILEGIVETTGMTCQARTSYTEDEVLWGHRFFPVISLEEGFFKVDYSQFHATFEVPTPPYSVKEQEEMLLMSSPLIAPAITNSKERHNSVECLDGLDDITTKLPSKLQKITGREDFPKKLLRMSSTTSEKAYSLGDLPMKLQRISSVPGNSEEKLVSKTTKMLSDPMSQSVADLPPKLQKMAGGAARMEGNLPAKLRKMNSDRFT

Manual score, inactive:
O=C(Nc1cc(Cl)ccc1Oc1ccccc1)c1ccccc1F 0
CC1(c2ccccc2)CC(C)(C)N2C(=O)/C(=C3\SC(=S)NC3=O)c3cccc1c32 (stereo not drawn) 0
CC1(C)NC(=O)N(CC(O)COc2ccc(-c3ccc(C#N)cc3)cc2)C1=O (stereo not drawn) 0
Fc1cccc(/C=N/NC(=S)Nc2ccccc2Cl)c1 0.5
COc1ccc(Nc2nc(C)cc(C)c2C#N)cc1OC 0
CCCCOC(=O)Nc1ccc(C(=O)OCCC)cc1 0
CC(C)CCNC(=O)C(C)N(C(=O)Cn1nnc(-c2ccc(F)cc2)n1)C1CCCC1 (stereo not drawn) 0.5
CN(CC(=O)Nn1cnnc1)S(=O)(=O)c1ccc(Br)cc1 0
S=C(NN=C1C2CC3CC(C2)CC1C3)Nc1ccccc1 0
CCn1c2ccccc2c2cc(/C=N/n3cn[nH]c3=S)ccc21 0
Cc1ccnc(NC(=S)NC(=O)/C=C/c2ccco2)c1 0
CN=c1scc(-c2cccs2)n1/N=C/c1ccc(O)c(O)c1O 0
NC(=O)c1noc(C(=O)N(CC(=O)NC2CCCC2)Cc2ccc3c(c2)OCO3)c1N 0
COC(=O)c1ccc(CSc2nc3c(c(=O)n2-c2ccc(F)cc2)SCC3)o1 0
N#Cc1c(N2CCN(C(=O)c3ccccc3)CC2)nc(-c2ccccc2)c2c1CCCC2 0
CN1C2C=C3C(C#N)=C(N)C(C#N)(C#N)[C@@H](c4ccsc4)[C@@H]3C1CC2 (stereo partly drawn) -0.5
CCOC(=O)C1=C(c2ccccc2)NC(SC)=C(C#N)C1c1ccco1 (stereo not drawn) 0
S=C(NN=C1CCCCCC1)Nc1ccc(Cl)cc1 0.5
CCn1c(N)c(C(=O)NCc2ccco2)sc1=S 0
CCCn1c(=O)c2ccccc2n2c(SCc3nc4ccccc4s3)nnc12 0
O=C1c2ccccc2NC(c2ccc(-c3ccc(Br)cc3)o2)N1O (stereo not drawn) 0.5
O=C(CSc1nnc(-c2cccnc2)o1)OC1CCCCC1 0
O=C(C1CCN(c2ncnc3c2sc2cccc(F)c23)CC1)N1CCOCC1 0
COc1ccc(NC(=S)Nc2ccc(OCc3ccccc3)cc2)cc1OC 0
CCCCn1c(SCC(N)=O)nc2c(sc3ccccc32)c1=O 0
Cc1ccc(NC(=O)Cn2cccc2)cc1Cl 0
O=C(NNC(=O)c1cccnc1SCc1cccc([N+](=O)[O-])c1)c1cccnc1 0
CC1CN(S(=O)(=O)c2ccc(C(=O)Nc3nnc(-c4ccc5c(c4)CCCC5)o3)cc2)CC(C)O1 (stereo not drawn) 0
COC(=O)C1=NN(c2ccccc2)C2C(=O)N(c3ccccc3OC)C(=O)C12 (stereo not drawn) 0
CCCOC(=O)c1ccc(NC(=O)c2ccoc2C)cc1 0.5
Cc1nc2ccc(NS(=O)(=O)c3ccc4c(c3)OCCO4)cc2s1 0
COc1cc2cnncc2cc1OC 0
C=CCOn1c(=O)c(-c2cccs2)[n+]([O-])c2ccccc21 3
COCCCNCCCOc1ccc(Cl)cc1Br 0
CCCN1C(=O)/C(=C/c2ccc(N3CCCC3)c(C)c2)NC1=S 3
O=C(c1cccc(F)c1)N1CCN(C(=O)c2cc(-c3ccc(Cl)cc3Cl)on2)CC1 0
CCC(=O)c1ccc(N2CCN(C(=O)c3cc([N+](=O)[O-])ccc3N3CCN(C)CC3)CC2)c(F)c1 0
O=C(Nc1nnc(-c2ccc(Cl)cc2)o1)C1=COCCO1 0
COC(=O)[C@H](CC(C)C)NC(=O)Nc1ccc2c(c1)OCCO2 0
CCOc1cc(-c2noc(-c3cccnc3)n2)ccc1OC 0
CCOC(=O)CSc1nc2ccc(Nc3nc(N4CCOCC4)nc(N4CCOCC4)n3)cc2s1 0
O=C(CCCc1nc(-c2ccc(Cl)cc2)no1)Nc1cccnc1 0
O=C(NC(=S)N1CCCCC1)C12CC3CC(CC(C3)C1)C2 0.5

Manual score, active:
CN(C)CCNC(=O)c1ccc2c(c1)N(Cc1ccc(F)cc1)CCS2 -1
O=C(Nc1ccc(F)c(F)c1)NC1CCCCC1 1
Fc1ccc2nc(Nc3nc4c(F)cccc4s3)sc2c1 1
CC(C)Oc1cccc(C(=O)NC(=S)N2CCN(c3ccc(C(F)(F)F)cc3[N+](=O)[O-])CC2)c1 1
CCCCn1c(=S)[nH]c2c(oc3ccc(Cl)cc32)c1=O 1
CCCN(CCC)C(=O)CSc1nc2ccccc2c(=O)n1C1CCCC1 -1
COc1cc(Cl)cc2c1Sc1ccccc1/C2=C/CCN(C)C -1
Cc1ccccc1NC(=S)NNC(=O)c1csc2c1CCC(C)C2 (stereo not drawn) 1
CCc1nc2cc(Cl)c(Cl)cc2[nH]1 1
Cc1ccc([N+](=O)[O-])cc1NC(=S)NC(=O)c1ccco1 1
CN=C1c2c(-c3ccccc3)c3cc(OC)ccc3n2CCN1C -1
Cc1ccc(-n2ncc3c(SCc4ccccc4)ncnc32)cc1 1
N#Cc1ccc(-c2csc(NC3=NCCCCC3)n2)cc1 -1
CCOC(=O)C1=C(CC)Nc2ccccc2N=C1NC(=O)Nc1ccc(Cl)c(Cl)c1 1
CCc1ccccc1N(C)C(=O)CCc1nc(-c2ccc(C)cc2)no1 -1
CCOC(=O)c1ccccc1NC(=O)CSc1nnc(COc2ccccc2C)n1C -1
CCOC(=O)c1cnn2c1[nH]c(=O)c1ccccc12 1
Cc1cc(C)n(-c2ccc(C(=O)OCC(=O)Nc3ccc(Cl)c(S(=O)(=O)N(C)C)c3)cc2)n1 1
O=C(Nc1nnc(-c2ccccc2Cl)o1)c1nc2ccccc2s1 1
COc1cccc(NC(=O)Cn2nnc(C(=O)Nc3ccccc3)c2N)c1 1
CCc1ccc(/C=C/C(=O)c2cc(Br)ccc(=O)c2O)cc1 1
S=C1CCSc2ccc(Cl)cc2N1 1
CC12CN(Cc3ccccc3)CC(C)(CN(Cc3ccccc3)C1)C2=NO -1
CC1CC(C)CN(C(=S)Nc2ccc(SC(F)F)cc2)C1 (stereo not drawn) 1
CCC(C)n1c(=S)[nH]c2c(sc3ccc([N+](=O)[O-])cc32)c1=O (stereo not drawn) 1
